Data published in ChEMBL document CHEMBL1857833, “Screening and optimization of specific chemical series against human African Trypanosomiasis (HAT)”.
Out of some 4,400 compounds screened, about 390 (8.9%) showed an effect of 50% or more. The full list was thinned out, with strong results kept by preference.

Each compound was assayed on Trypanosoma brucei (assay: DNDI: Inhibition of Human African Trypanosomiasis, SBRI 427, in vitro at 2 ug.mL-1).
Type: functional

Going from `COc1cc(-c2nc(CN3CCN(c4cc(C)nc5ccccc45)CC3)co2)cc(OC)c1OC` to `COc1cc(-c2nc(CNCc3cccc4ccccc34)co2)cc(OC)c1OC`, the “% inhibition” value falls from 10% to 0%.

Compared with `CN(Cc1ccco1)/C(=N\O)c1ccc(Oc2c(F)c(F)cc(F)c2F)nc1`, `O/N=C(\NCc1c(F)cccc1F)c1ccnc(Oc2ccc(F)c(Cl)c2)c1` is higher in “% inhibition” value: -10% for the first, 30% for the second.

Going from `COc1cc(-c2nc(CN3CC[C@H]4CCCC[C@@H]4C3)co2)cc(OC)c1OC` to `COc1cc(-c2nc(CN3CCC4CCCCC4C3)co2)cc(OC)c1OC` (centres undefined), the “% inhibition” value rises from -12% to -10%.

First: Cc1ccc(/C(=N/O)NCc2ccco2)c(Oc2ccc(F)cc2)n1
Second: COc1ccc(Oc2nc(C)ccc2/C(N)=N/O)cc1
The “% inhibition” value of the first is higher: 22% for the first, 9% for the second.

Going from `CCN1CCN(Cc2coc(-c3ccc(Cl)cc3Cl)n2)CC1` to `Fc1ccc(N2CCN(Cc3coc(-c4ccc(Cl)cc4Cl)n3)CC2)cc1`, the “% inhibition” value falls from 22% to 14%.

First: CN(CCc1ccccn1)Cc1coc(-c2ccccc2Cl)n1
Second: CCOc1ccccc1-c1nc(CN(C)Cc2cccc3ccccc23)co1
The “% inhibition” value of the first is lower: 10% for the first, 15% for the second.

Going from `CCC(C)(C)N/C(=N\O)c1ccnc(Oc2cccc(F)c2)c1` to `CC(C)(C)CN/C(=N\O)c1ccnc(Oc2cccc(F)c2)c1`, the “% inhibition” value rises from 1% to 76%.

Compared with `Cc1cc(C)cc(CN/C(=N\O)c2ccnc(Oc3cccc(F)c3)c2)c1`, `CC(C)(C)CN/C(=N\O)c1ccnc(Oc2ccc(F)c(Cl)c2)c1` is higher in “% inhibition” value: 11% for the first, 96% for the second.

First: CSCCN/C(=N\O)c1ccnc(Oc2ccc(F)c(Cl)c2)c1
Second: CCOc1ccc(Oc2cc(/C(=N/O)NCc3ccccc3OC)ccn2)cc1
The “% inhibition” value of the first is higher: 5% for the first, 0% for the second.

Compared with `Brc1ccccc1-c1nc(CNC[C@@H]2CCCO2)co1`, `Brc1ccccc1-c1nc(CNCCN2CCOCC2)co1` is higher in “% inhibition” value: -9% for the first, 9% for the second.

Compared with `CCCCC(CC)CNCc1coc(-c2ccc(C)cc2)n1` (centres undefined), `COc1ccc(NCc2coc(-c3ccc(F)cc3)n2)cc1` is lower in “% inhibition” value: 10% for the first, -3% for the second.

Going from `Cc1ccc(/C(=N/O)N2c3ccccc3CCC2C)c(Oc2ccc3oc4ccccc4c3c2)n1` (centres undefined) to `Cc1ccc(/C(=N/O)N2c3ccccc3CCC2C)c(Oc2cccc(F)c2)n1` (centres undefined), the “% inhibition” value rises from -9% to 34%.

Compared with `COCC(C)N/C(=N\O)c1ccc(Oc2ccc3ccccc3c2)nc1` (centres undefined), `CCC(CC)N/C(=N\O)c1ccc(Oc2ccc3ccccc3c2)nc1` is lower in “% inhibition” value: 76% for the first, 32% for the second.

Going from `O/N=C(\NC1CCCCC1)c1ccc(Oc2ccc3ccccc3c2)nc1` to `O/N=C(\NC1CCC1)c1ccc(Oc2ccc3ccccc3c2)nc1`, the “% inhibition” value rises from 77% to 96%.

Going from `CC1CC(N/C(=N\O)c2ccc(Oc3ccc4ccccc4c3)nc2)CC(C)(C)C1` (centres undefined) to `CC1CCC(N/C(=N\O)c2ccc(Oc3ccc4ccccc4c3)nc2)CC1` (centres undefined), the “% inhibition” value falls from 4% to -9%.

Going from `COCC(C)N/C(=N\O)c1ccc(Oc2cc(C)cc(C(C)C)c2)nc1` (centres undefined) to `CCC(C)(C)N/C(=N\O)c1ccc(C)nc1Oc1cc(C)cc(C)c1`, the “% inhibition” value rises from 18% to 24%.

Going from `O/N=C(\NCC1CCCCC1)c1ccc(Oc2ccc3ccccc3c2)nc1` to `O/N=C(\Nc1ccccc1)c1ccc(Oc2ccc3ccccc3c2)nc1`, the “% inhibition” value falls from 6% to -7%.

Going from `Fc1cccc(-c2nc(CN3CCN(c4ncccn4)CC3)co2)c1` to `CCOc1cccc(-c2nc(CN3CCN(c4ccccc4)CC3)co2)c1`, the “% inhibition” value rises from 6% to 17%.

First: FC(F)(F)c1ccc(-c2nc(Cn3ccnc3-c3ccccc3)co2)cc1
Second: CN(Cc1coc(-c2ccc(C(F)(F)F)cc2)n1)C1CCN(Cc2ccccc2)C1 (centres undefined)
The “% inhibition” value of the first is lower: -8% for the first, 0% for the second.

First: c1cncc(CN(Cc2cccnc2)Cc2coc(-c3cccc4ccccc34)n2)c1
Second: c1ccc(-c2cn(Cc3coc(-c4cccc5ccccc45)n3)cn2)cc1
The “% inhibition” value of the first is higher: 47% for the first, -1% for the second.

First: COc1cccc(CNCc2coc(-c3ccccc3C)n2)c1
Second: CCN(Cc1coc(-c2cccc(OC)c2)n1)c1cccc(C)c1
The “% inhibition” value of the first is higher: 15% for the first, -18% for the second.

First: COc1ccc(CCN(C)Cc2coc(-c3ccc(C(F)(F)F)cc3)n2)cc1OC
Second: COc1cc2c(cc1OC)C(C(C)C)N(Cc1coc(-c3ccccc3Cl)n1)CC2 (centres undefined)
The “% inhibition” value of the first is higher: 7% for the first, 3% for the second.

Compared with `CCCN(CC1CC1)/C(=N\O)c1ccc(C)nc1Oc1cccc(C)c1`, `Cc1ccc(/C(=N/O)N(C)C2CCN(C)CC2)c(Oc2cccnc2)n1` is higher in “% inhibition” value: -4% for the first, 9% for the second.

Going from `Cc1ccc(/C(=N/O)N2CCCc3ccccc32)c(Oc2cccc(F)c2)n1` to `Cc1ccc(/C(=N/O)N2CCCc3ccccc32)c(Oc2ccc(F)c(F)c2)n1`, the “% inhibition” value falls from 93% to 21%.

Going from `Cc1cc(C)cc(Oc2nc(C)ccc2/C(=N/O)N2c3ccccc3CCC2C)c1` (centres undefined) to `Cc1cc(C)cc(Oc2nc(C)ccc2/C(=N/O)N2CCCc3ccccc32)c1`, the “% inhibition” value falls from 98% to 53%.

First: CSc1ccc(Oc2nc(C)ccc2/C(=N/O)N2c3ccccc3CCC2C)cc1C (centres undefined)
Second: CSc1ccc(Oc2nc(C)ccc2/C(=N/O)N2CCCc3ccccc32)cc1C
The “% inhibition” value of the first is lower: 0% for the first, 10% for the second.

Compared with `COc1ccc(Oc2nc(C)ccc2/C(=N/O)N2CCCc3ccccc32)cc1`, `Cc1ccc(/C(=N/O)N2CCCc3ccccc32)c(Oc2ccc3ccccc3c2)n1` is higher in “% inhibition” value: 11% for the first, 15% for the second.

Compared with `CC(C)(C)COc1ncccc1/C(=N/O)NCCN1CCOCC1`, `CC(C)(C)COc1ncccc1/C(=N/O)N1CCCC1` is lower in “% inhibition” value: 6% for the first, 0% for the second.

Compared with `CC1CCCN1/C(=N\O)c1cccnc1Oc1ccc(F)cc1` (centres undefined), `O/N=C(/c1cccnc1Oc1ccc(F)cc1Cl)N1CCCC1` is higher in “% inhibition” value: 2% for the first, 13% for the second.

Going from `c1coc(-c2nc(CN3CCCCCC3)co2)c1` to `c1ccc(N2CCN(Cc3coc(-c4ccco4)n3)CC2)nc1`, the “% inhibition” value falls from 16% to 4%.

First: CCN(Cc1ccccc1)Cc1coc(-c2ccccc2)n1
Second: c1ccc(C(c2ccccc2)N2CCN(Cc3coc(-c4ccco4)n3)CC2)cc1
The “% inhibition” value of the first is higher: 9% for the first, 0% for the second.

`CCOc1ccccc1CN/C(=N\O)c1cccnc1Oc1ccc(CC)cc1` and `CCc1ccc(Oc2ncccc2/C(=N/O)NCc2ccccc2OC)cc1` are the same in “% inhibition” value: 99% for the first, 99% for the second.

Compared with `CCOc1ccccc1Oc1ncccc1/C(=N\O)NCc1ccncc1`, `CC(C)Oc1ccccc1Oc1ncccc1/C(=N/O)NCc1ccncc1` is higher in “% inhibition” value: 0% for the first, 7% for the second.

Going from `CCOc1ccccc1CNCc1coc(-c2cccs2)n1` to `CCOc1ccccc1-c1nc(CN2CCN(CC)CC2)co1`, the “% inhibition” value rises from -4% to 16%.

Compared with `Cc1nccn1/C(=N\O)c1ccnc(Oc2cccc3cnccc23)c1`, `Cc1cccc(Oc2ccc(/C(=N/O)n3ccnc3)cn2)c1` is higher in “% inhibition” value: 14% for the first, 15% for the second.

First: Cc1ccc(/C(=N/O)N2CCCCCC2)c(OCc2ccccn2)n1
Second: O/N=C(/c1cccnc1Oc1ccc(F)cc1Cl)N1CCCCCC1
The “% inhibition” value of the first is higher: 28% for the first, 11% for the second.

First: C/C(=C\C#N)N/C(=N\O)c1ccnc(Oc2cc(C)ccc2C(C)C)c1
Second: CC(C)Oc1ccccc1Oc1ncccc1/C(=N/O)NCC1CCCO1 (centres undefined)
The “% inhibition” value of the first is higher: 21% for the first, -11% for the second.

Going from `CCN(/C(=N\O)c1cccnc1Oc1ccc2c(c1)CCCC2)C(C)C` to `O/N=C(\NCCN1CCOCC1)c1cccnc1Oc1ccc2c(c1)CCCC2`, the “% inhibition” value rises from 3% to 8%.

Compared with `CC(C)COc1ncccc1/C(=N/O)N1C(C)CCC1C` (centres undefined), `CC(C)COc1ncccc1/C(=N/O)N1C(C)CCCC1C` (centres undefined) is higher in “% inhibition” value: -2% for the first, 6% for the second.

Going from `CC1CCC(C)N1/C(=N\O)c1cccnc1Oc1ccc(-n2cncn2)cc1` (centres undefined) to `CC1CCc2ccccc2N1/C(=N\O)c1cccnc1Oc1ccc(-n2cncn2)cc1` (centres undefined), the “% inhibition” value rises from 9% to 81%.

First: CC1CCc2ccccc2N1/C(=N\O)c1cccnc1OCC(C)(C)C (centres undefined)
Second: CC(C)(C)COc1ncccc1/C(=N/O)N1CCCc2ccccc21
The “% inhibition” value of the first is lower: 84% for the first, 100% for the second.

First: O/N=C(/c1cccnc1OCc1ccccc1F)N1CCCc2ccccc21
Second: O/N=C(/c1cccnc1OCc1cccc(F)c1)N1CCCc2ccccc21
The “% inhibition” value of the first is lower: -20% for the first, -2% for the second.

Going from `CC1CCC(C)N1/C(=N\O)c1cccnc1OCC(C)(C)C` (centres undefined) to `CC(C)(C)COc1ncccc1/C(=N/O)N1CCCCCC1`, the “% inhibition” value falls from 93% to 8%.

First: O/N=C(/c1cccnc1Oc1ccc(-n2cncn2)cc1)N1CCCc2ccccc21
Second: O/N=C(/c1cccnc1Oc1ccc(F)cc1Cl)N1CCCc2ccccc21
The “% inhibition” value of the first is lower: 10% for the first, 100% for the second.

Compared with `O/N=C(/c1cccnc1Oc1ccc(F)c(Cl)c1)N1CCN(c2ccc(F)cc2)CC1`, `COc1cccc(N2CCN(Cc3coc(-c4ccc(F)cc4)n3)CC2)c1` is higher in “% inhibition” value: -10% for the first, -1% for the second.

Compared with `O/N=C(\NCCN1CCOCC1)c1ccc(Oc2ccc(Cl)cc2)nc1`, `Cc1cc(C)n(/C(=N\O)c2ccc(Oc3ccc(Cl)cc3)nc2)n1` is lower in “% inhibition” value: -2% for the first, -5% for the second.

First: CSc1ccc(Oc2nc(C)ccc2/C(=N/O)N2CCSCC2)cc1C
Second: Cc1cccc(Oc2nc(C)ccc2/C(=N/O)N2Cc3ccccc3C2)c1
The “% inhibition” value of the first is higher: 12% for the first, 3% for the second.

Going from `Cc1ccc(/C(=N/O)NCCN2CCCC2)c(OCc2cccc(F)c2)n1` to `COc1ccc(Oc2nc(C)ccc2/C(=N/O)N2CCC=N2)cc1`, the “% inhibition” value rises from -12% to 8%.

First: CCOc1cccc(Oc2ncccc2/C(N)=N/O)c1
Second: CC(C)Oc1ccccc1Oc1ncccc1/C(=N/O)NC1CCCCC1
The “% inhibition” value of the first is lower: 10% for the first, 99% for the second.

First: CCOC(=O)N1CCN(Cc2coc(-c3ccccc3Cl)n2)CC1
Second: COC(=O)C1CCN(/C(=N\O)c2cccnc2Oc2ccccc2OC(C)C)CC1
The “% inhibition” value of the first is higher: 8% for the first, -2% for the second.

Compared with `Cc1ccc(Oc2nc(C)ccc2/C(=N/O)N(C)c2ccccc2)c(C)c1`, `COc1ccc(CN/C(=N\O)c2cccnc2Oc2ccccc2OC(C)C)cc1` is lower in “% inhibition” value: 41% for the first, -18% for the second.

Compared with `CC1CC(N/C(=N\O)c2cccnc2Oc2ccccc2OC(C)C)CC(C)(C)C1` (centres undefined), `CC1CCC(N/C(=N\O)c2cccnc2Oc2ccccc2OC(C)C)CC1` (centres undefined) is lower in “% inhibition” value: 99% for the first, 98% for the second.
